From PubChem
NPSR antag = blocks cAMP signaling of the human neuropeptide S receptor | Q6W5P4 | 220,000 compounds, 1% hits | CHO-NPSR cells, cAMP TR-FRET, antagonist mode | AID 1461 | Potency, µM (doses to about 38.3 µM), without a hit: top-dose activity change, negative = inhibition, most hits filed as inhibitors; also: potency is read from the fitted curve at half-maximal effect; nearly all actives have a fitted effect of over 50% in size
Target sequence (Q6W5P4 whole entry, looked up): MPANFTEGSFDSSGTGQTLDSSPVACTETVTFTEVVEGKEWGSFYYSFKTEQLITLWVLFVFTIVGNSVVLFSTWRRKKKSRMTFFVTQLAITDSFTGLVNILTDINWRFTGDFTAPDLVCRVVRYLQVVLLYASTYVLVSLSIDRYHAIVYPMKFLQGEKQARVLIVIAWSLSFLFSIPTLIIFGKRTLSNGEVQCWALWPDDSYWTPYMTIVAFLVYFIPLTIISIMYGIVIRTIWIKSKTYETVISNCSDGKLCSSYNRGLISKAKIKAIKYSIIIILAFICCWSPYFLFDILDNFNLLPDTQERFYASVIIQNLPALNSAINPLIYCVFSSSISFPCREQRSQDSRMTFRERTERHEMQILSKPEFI
Tau fluor cs = counter-screen for tau fibril formation inhibitors; tau K18 P301L Alexa594 fluorescence, heparin fibrillization; Potency, µM (series often up to 57.7 µM), for the others: at the highest dose activity change, negative = decrease; 280,000 compounds, 0.93% hits; also: potency is read from the fitted curve at half-maximal effect; nearly all actives have a fitted effect of over 55% in size
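Human K18 P301L tau (15 uM unlabeled plus 0.24 uM Alexa 594-labeled, final) in 100 mM sodium acetate pH 7 was mixed with compound and 20 uM heparin and incubated 6 hr at 37 C.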
JMJD2E inh = blocks human JMJD2E demethylase activity | 230,000 compounds, 1.6% hits | JMJD2E catalytic domain, FDH-coupled NADH fluorescence (FDH is formaldehyde dehydrogenase) | Potency, µM (top dose mostly 57.1 µM), for inactives: at the top dose activity change, negative = inhibition, hits mostly inhibitors; active = well fitted inhibition curve with a large enough effect, not every such curve was filed as active; inconclusive = small, poorly fitted or top-dose-only effect, or another doubt; inactive = no such curve, though single readings can be large or run the other way;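 also: potency is read from the fitted curve at half-maximal effect; 0% = wells with enzyme and -100% = buffer wells without enzyme; nearly all actives have a fitted effect of over 50% in size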
PNC inhibitor = perinucleolar compartment assembly inhibition; PC3M PTB-GFP, PNC prevalence imaging, 16 h; active compounds read low; activity change (PNC), negative = inhibition, % at 10 µM; 140,000 compounds, 3.1% hits; AID 2417;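 active = readout at or below -70, meaning at least 70% loss of cells showing the perinucleolar compartment, a nuclear body marking cancer cells; inconclusive = readout between -30 and a set limit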;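 also: plate controls were DMSO wells for no effect and camptothecin positive control wells for full effect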
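Compounds are pinned in duplicate onto adhered PC3M cells stably expressing GFP-tagged PTB and incubated 16 h at 37 C. Cells are then fixed, nuclei stained with Hoechst, and PNC-positive cells counted.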
Tau FP inhib = tau fibrillization inhibition (FP) | P10636 | K18 P301L tau heparin fibrillization, Alexa594 FP, 6 h | Potency, µM (titrated, usually from 57.7 µM), for inactives: top-dose activity, negative = inhibition, most hits filed as inhibitors | 280,000 compounds, 0.39% hits | AID 1468; also: potency is read from the fitted curve at half-maximal effect; nearly all actives have a fitted effect of over 55% in size
Target sequence (P10636 561-689 P618L limits assumed): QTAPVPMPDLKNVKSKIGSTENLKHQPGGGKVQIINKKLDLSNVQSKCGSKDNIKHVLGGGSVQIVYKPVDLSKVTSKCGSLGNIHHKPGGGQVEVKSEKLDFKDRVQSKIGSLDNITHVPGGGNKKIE
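Human K18 P301L fragment (15 uM unlabeled plus 0.24 uM Alexa 594-labeled) in 100 mM sodium acetate pH 7 with compound, aggregation induced by 20 uM heparin for 6 hr at 37 C. ThT (30 uM) added for 1 hr, then Alexa 594 FP read.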
Tau ThT inhib = blocks human tau fibril formation measured by thioflavin T; P10636; recombinant tau K18 P301L (four-repeat tau fragment), heparin-induced fibrillization, ThT fluorescence; AID 1460; Potency, µM (series often up to 57.4 µM), inactives show at the highest dose activity, negative = inhibition, most hits filed as inhibitors; 270,000 compounds, 2.1% hits; also: potency is read from the fitted curve at half-maximal effect; nearly all actives have a fitted effect of over 55% in size
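Heparin-induced fibrillization of the P301L-mutant K18 repeat-domain fragment of human tau was followed by ThT binding in quantitative high-throughput format.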
* hit, by the source's call; ? = inconclusive; · = no result given; [ ] = dose if it differs, or a comment. Hits are enriched below; roughly 5.1% of the tested compounds scored in any of these assays. Unless noted, calls follow the shape of the dose curve; as a rule, active = well fitted curve in the direction sought with a large enough effect; inconclusive = small, poorly fitted or top-dose-only effect, or another doubt; inactive = no such curve, though single readings can be large; an effect the other way counts as inactive or inconclusive. Unless noted, % is scaled to controls: 0 for no effect and ±100 for the full control effect.

SMILES	NPSR antag	Tau fluor cs	JMJD2E inh	PNC inhibitor	Tau FP inhib	Tau ThT inhib
O=C(NC(=S)Nc1ccc(N2CCCCC2)cc1)c1cccs1	-13.5%[46.1 µM]	15.8µM*[quencher]	0.4%	?	?	12.6µM*
Cn1cc(/C=C/C(=O)c2ccccc2)c2ccccc21	-48.2%	?	-26.8%	·	-6.4%	?
COc1cc(OC)c(NC(=O)C2CCN(S(=O)(=O)c3ccc4c(c3)oc(=O)n4C)CC2)cc1Cl	·	-12.5%	·	·	-0.2%	-2.8%
COc1ccc2c(c1)cc(CNc1ccc(OC)c(OC)c1)c(=O)n2CC(=O)Nc1ccc(F)cc1	·	15.8µM*[quencher]	·	·	6.3%	?
CCC(=O)Nc1c(OC(=O)CC)ccc2c(C)cc(=O)oc12	1.1%[46.1 µM]	-5.8%	3.98µM*	?	?	-14.0%
Cc1ccc(S(=O)(=O)Nc2ccc(-c3nc4cc(NS(=O)(=O)c5ccc(C)cc5)ccc4o3)cc2)cc1	10µM*	?	?	11.1	15.8µM*	7.3%
Cc1ccccc1OCc1nc2ccccc2c(=O)n1NC(=O)c1ccco1	6.6%[46.1 µM]	-1.8%	4.4%	-100.0*	3.2%	-0.8%
COc1ccc(S(=O)(=O)N=C2C=C(C)C(=O)C(C)=C2)cc1	-3.7%[46.1 µM]	-20.6%	1.9%	18.4	7.2%	-23.7%
COc1ccc(NC2=NC(=S)N(c3ccccc3C)C23CCCCC3)cc1	-9.4%[46.1 µM]	-11.9%	3.0%	35.6	9.8%	-13.7%
Cc1ccccc1OCCSc1nc2ccc(NC(=O)c3cccc(F)c3)cc2s1	·	?	·	·	14.1µM*	?
COc1ccc(C)cc1Nc1nc(N)c2cc(OC)c(OC)cc2n1	·	20µM*[quencher]	·	·	?	-5.4%
COc1cc(/C=C2/SC(=O)NC2=O)ccc1Oc1ccc([N+](=O)[O-])cc1[N+](=O)[O-]	12.6µM*	?	4.9%	·	-7.3%	15.8µM*
COc1ccc(/C=C/C(=O)c2ccccn2)cc1	-4.0%	-21.6%	?	·	-14.6%	20µM*
Cc1ccc(S(=O)(=O)N(CC(=O)NCCc2ccc(Cl)cc2)c2ccccc2C)cc1	·	-24.6%	·	·	0.1%	-3.4%
Cc1cccc(N2CCc3c2nc2ccc(Br)cc2c3N)c1	-9.1%[46.1 µM]	15.8µM*[quencher]	?	?	?	28.2µM*
CCCC(=O)Nc1cc(C(=O)NCc2ccccc2)ccc1S(=O)(=O)c1ccc(Cl)cc1	·	-25.4%	·	·	-3.4%	?
Cc1ccc(NC(=O)CSc2ccc(-c3cccs3)nn2)cc1Cl	·	-24.1%	·	·	?	-0.7%
Cc1ccc(O)c(NC2=C(Cl)C(=O)N(Cc3ccccc3)C2=O)c1	-34.9%	?	22.4µM*	·	?	12.6µM*
O=C(Nc1cccc(C(F)(F)F)c1)c1ccc2nc(N3C(=O)CCC3=O)sc2c1	-10.4%[46.1 µM]	-19.3%	?	112.3	?	-10.8%
COc1ccc(NC(=O)CSc2nc3ccccc3n2CC(=O)N2CCCC(C)C2)cc1 (stereo unspecified)	·	-10.9%	·	·	6.1%	-1.7%
COc1ccc(Cl)cc1NC(=O)c1c(NCc2cccs2)sc2c1CCCC2	·	?	·	·	-3.8%	?
CC1CCN(S(=O)(=O)c2ccc3c(ccc(=O)n3CC(=O)NCc3ccccc3)c2)CC1	·	-21.0%	·	·	-4.9%	2.5%
CCc1ccc(C2=C(C)C(N3CCC(C(=O)NCCc4ccco4)CC3)=NS2(=O)=O)cc1	·	3.2%	·	·	0.5%	-10.7%
O=C(Nc1ccc2nc(-c3ccco3)c(-c3ccco3)nc2c1)NC1CC1	1.5%[46.1 µM]	12.6µM*[quencher]	?	15.2	?	7.08µM*
Cc1ccc(Cn2c(/C=C/c3ccco3)nc3ccccc32)cc1	-53.5%	?	?	-18.8	?	25.1µM*
SMILES	NPSR antag	Tau fluor cs	JMJD2E inh	PNC inhibitor	Tau FP inhib	Tau ThT inhib
CCOC(=O)c1ccc(NC(=S)NCCc2ccccc2F)cc1	-42.2%	20µM*[quencher]	-28.4%	·	28.2µM*	-23.8%
O=c1cc(-c2ccc(O)cc2)oc2c([C@H]3O[C@@H](CO)[C@@H](O)[C@@H](O)[C@@H]3O)c(O)cc(O)c12	·	·	-28.2%[25.5 µM]	·	·	·
CNC(=O)c1ccc(Nc2nnc(-c3ccc(C)c(S(=O)(=O)NC(C)(C)C)c3)c3ccccc23)cc1	·	?	·	·	-11.6%	-8.5%
CN1C2C=C3C(C#N)=C(N)C(C#N)(C#N)[C@@H](c4cccs4)C3C1CC2 (stereo partly specified)	-4.0%[46.1 µM]	-14.3%	?	55.2	?	20µM*
CCOc1ccccc1-c1c2cc(O)c(=O)cc-2oc2cc(O)c(O)cc12	-12.8%	17.2%	-9.2%	-83.5*	14.1µM*	?
CCOC1=C/C(=C/c2c(N)n3nc(-c4ccccc4)sc3nc2=O)C=CC1=O	-39.3%	?	?	·	-5.2%	8.91µM*
Cc1cc(C(=O)CCC(=O)N2CCN(S(=O)(=O)c3cccs3)CC2)c(C)s1	-3.3%[46.1 µM]	-17.3%	2.5%	-99.5*	-3.3%	-20.2%
CCOC(=O)C(=CNCC(=O)OC)C(=O)OCC	10.4%[46.1 µM]	-12.1%	-4.9%	1.6	-2.0%	-13.2%
N#Cc1c(N)sc(=S)c2c1CCCC2	-4.9%[46.1 µM]	?	3.9%	26.2	-2.9%	14.1µM*
CCc1ccccc1N1CC(c2nc3ccccc3n2CCOc2ccc(Cl)c(C)c2)CC1=O (stereo unspecified)	·	-16.7%	·	·	-8.2%	?
Fc1ccc2[nH]c3c(c2c1)CN(C(=S)NCc1ccccc1)CC3	49.2%	15.8µM*[quencher]	-17.2%	·	?	?
COC(=O)[C@@H]1C2CC3c4[nH]c5cc(OC)ccc5c4CCN3CC2C[C@H](OC(=O)c2cc(OC)c(OC)c(OC)c2)C1OC (stereo partly specified)	·	?	?	·	11.6%	?
COc1ccc(-c2cc(C(F)(F)F)nc(SCCC(=O)Nc3ccc(O)cc3)n2)cc1	·	?	·	·	?	7.3%
COC(=O)c1scc(C#N)c1N/N=C(\C#N)S(=O)(=O)c1ccc(Cl)cc1	10µM*	-8.3%	1.5%	·	-7.0%	·
CN1CCc2c(sc3c2C(=O)NC(c2ccc(C(C)(C)C)cc2)N3)C1 (stereo unspecified)	·	-19.8%	·	·	?	15.8µM*
O=C(COc1ccc(Cl)cc1)OCc1cc(=O)n2nc(-c3cccs3)sc2n1	·	-14.0%	·	·	3.4%	?
Cc1cc(C)cc(-n2ccnc(NCc3ccc(F)cc3)c2=O)c1	·	-6.5%	·	·	6.6%	-1.2%
CCc1noc2nc(C)n(CC(=O)O)c(=O)c12	·	-1.9%	·	·	-6.2%	2.0%
Cn1ccnc1Sc1cc(NCCCO)c([N+](=O)[O-])c2nonc12	-50.3%	?	1.3%	·	-13.2%	4.47µM*
Nc1cc(C(=O)O)c(N)c2c1C(=O)c1ccccc1C2=O	3.16µM*	?	?	·	20µM*	4.47µM*
Oc1cc2c(c(Cl)c1O)CCNC[C@H]2c1ccccc1	·	-18.2%	12.6µM*	·	-6.7%	?
